The results in this text go back to the supplement of paper PMC10105736.

A number with no mark means an inactive call.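 The calls were made as follows: active = MAPPIT score above the 99th percentile of random reference set scores in the same batch; inactive = at or below it.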

Common to all, as to assay: MAPPIT interaction score (arbitrary units); higher = stronger binary interaction signal, active = hit call of the paper
In one experiment the target is Osi8. Particulars: MAPPIT configuration: N-C; pair source set: RRS.
The next experiment concerns the target PIG-C. Particulars: MAPPIT configuration: N-C; pair source set: screen_3.
The next experiment deals with Tsp96F. To be noted: MAPPIT configuration: N-C; pair source set: screen_4.
The next experiment concerns the target Pc. To be noted: pair source set: Lit-BM-16.
The target of the next experiment is PCID2. Particulars: MAPPIT configuration: N-N; pair source set: Lit-BS-16.
A further experiment concerns the target Past1. Particulars: MAPPIT configuration: N-N; pair source set: Lit-BM-16.
A further experiment concerns the target Rm62. To be noted: MAPPIT configuration: N-N; pair source set: Curagen_high_conf.
A further experiment deals with ktub. Particulars: MAPPIT configuration: N-N; pair source set: Curagen_high_conf.
The target in a further experiment is mira. To be noted: pair source set: Lit-BM-16.
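Also: HEK293T cells with Epo stimulation, STAT-responsive firefly luciferase reporter, fold induction versus unstimulated cells divided by the larger fold induction of two negative controls lacking either bait or prey.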

B1: cid (protein)
chain: MPRHSRAKRAPRPSANNSKSPNDDDTAFRSPEPEDGTDYGLEFTTSQLTLQDNNRRSSTLRRDAGRRQPAARDSSTSGEEEDQENRYPTTRSPQTRRMTVQQESKTRAAGPVAAQNQTRRRKAANPMSRAKRMDREIRRLQHHPGTLIPKLPFSRLVREFIVKYSDDEPLRVTEGALLAMQESCEMYLTQRLADSYMLTKHRNRVTLEVRDMALMAYICDRGRQF
Consider B1, for which the MAPPIT interaction score in the experiment with Osi8 was -0.541.

B2: Vha16-1 (protein)
chain: MSSEVSSDNPIYGPFFGVMGAASAIIFSALGAAYGTAKSGTGIAAMSVMRPELIMKSIIPVVMAGIIAIYGLVVAVLIAGALEEPSKYSLYRGFIHLGAGLAVGFSGLAAGFAIGIVGDAGVRGTAQQPRLFVGMILILIFAEVLGLYGLIVAIYLYTK
As for B2, the results for the MAPPIT interaction score with PIG-C and with Tsp96F were 0.119 and 0.231, respectively.

B3: wat (protein)
chain: MDDPKIMNIMNGMKSLEDHCQLISDVKDESPMQMFYKDKGVFLTGGTGFFGKIIIEKLLRVTEVGQIYLLIRTKKGKDAFARIEDLFNDPVFAKMKQVNPKYRCQITIISGDCSLPGLGISADERETIMENVNIVLHSAATVRFDEKLKMAIAINVHGTKEIIKLAKEIVNLKALVHVSTAFAHCNMRHIQERFYSGTMSGENAFKLSECLDEHTLNTLTPTIIKGYPNTYTFTKVLAENVVQQSAQNLPVTIFRPGIVITTYREPVTGWIDNMYGPCGVIVGIGSGVLRVFTGDMDNKAHIVPVDMCVNALLASAWDIARNKYETPPIYNYVPDAENMVTWRRYMEDGFEYGCDIPMRKSIWYPRFTIVPHMWQYHILCFLYHTLPALVMDAIMVIIGKKPRMMKIYRKIHKLSNVLKYFSSNEFRFDNDNVRKLTEKLDDRDKRLFAFDMRDLDWTNLFRVSLYGLRLYVVKDDPSNIPESIKRYERLKVLHYTTLAVFYALAAWALYALLKLFL
For B3, the MAPPIT interaction score with PIG-C is 1.02.

B4: Psc (protein)
chain: MMTPESKAIQPAAATTKQTAEATATTTMAHTQQKSQLSTLAKTTTTTATNKAAKSVVSNANSSGNNSSKKLALSQSQKTTTTTTPPTTTTTTTAAAAAEATTNADKMQKQQQLKQQLFAACSIKVKSENTLATTANAALAAATTTTTTATPALATGKAAKTILENGIKKESTPPAVESVEASSSSSSSSSSSSSSSSSWPTTRRATSEDASSNGGASADEEKSEEDPTAAVAASSTATTTSDLATTSRPRPVLLTAVNPHIICHLCQGYLINATTIVECLHSFCHSCLINHLRKERFCPRCEMVINNAKPNIKSDTTLQAIVYKLVPGLYERELMRKRAFYKDRPEEAALATPEQRGDDTEHLIFSPSDDMSLSLEYAELGELKTDSEPELVDTLRPRYLQCPAMCRVSHLKKFVYDKFEIDAQRFSIDIMYKVKTIVLLDYYTLMDIAYIYTWKRDAPMRFYYRVYESPQPLVKPAPRRVLPLKLEKQERENQEQQLAVEVASSKVEPVSLPEDQKAEASIKVEEQESTREIVKEVIKDVAATPPTETLKLVINRNMLDKREKSHSPQMSSKSSSKSSPCTPVSSPSEPNIKLKIDLSKQNSVTIIDMSDPERREIVKPLKPEKESRSKKKDKDGSPKSSSSSSSSSSGERKRKSPSPLTVPPLTIRTERIMSPSGVSTLSPRVTSGAFSEDPKSEFLKSFALKPIKVKVESPERTLNNRAITPPSPSVQQSASPKSKGNNLDDSILMKPPSCMPPKSIASSKRKSKEPVKAVSKKQKLSPPLPTVDFKIRLPVTNGNSSGTASPKIEKPLMPPPAKPPMLAPRKLQPSAQFAPPPSPIHHHAGVQMSAPGNRTPIAKRYQPILPKASRPNPFANIPNDVNRLLKDAGTEIKSIGGGSVENNSNAAQKPHLYGPKGESKMGPPALPATTPSQGNKNVGKQAGNLPMSAPPNKGNSSNNYLNLALFNSSKCKGKEAPPGCRTPMYTPNSPIYSPSSPQYVPSYNIPTMPTYKYTPKPTPNSGSGNGGSGSYLQNMLGGGNGGSLGGLFPSPPTKSDQNTNPAQGGGGSSSATQSGGNNGIVNNNIYMPNEDAPEKQQVKVKSLLNSCNINIPSSLSITISRDNGDSSSPNNGQHPKHKSPVNNYIEIVKLPDQPQDQVQAAKEAQKRQSPPAAVPGHLAAKLPPPPPSKAIPSPQHLVSRMTPPQLPKVATPPPPSSPRVITPPKTSPPANAAKVTPLKPVLTPTQVDKKTPSPEKRTAAQMGSHSPTASENKSPKGGPAGVANSTGGAQNGDPAAKKFRPILPRQNGMPELAPKLPTLAPFVGFNPLQNPAAGKKVPPSKKSPNAGAAAHQSGQQKLVNGGQSQPAQQKTSPPAQKNQQQVKKVSKNPTPPPPSLPAVGKMMPHPVMHSQNAPLSIASSASAAAVASGQLDLSNFLKENLRRVHAAQAAQAAQVAAAANQSNMMYNLAQMGHMTPAMYNYQQAYFREQLSRMQRVGNEVFNDYLQKLKTAAATGGGGPVEGELKPMLPTVTLPSPGATPPAASPKTSPLPAGKLTAAATAPQTKGNSSSGAANARQQTAATGNNGATVPAASLPPATKSK
As to B4, the values for the MAPPIT interaction score in the experiment with Pc (MAPPIT configuration: N-C) and with Pc (MAPPIT configuration: N-N) were 1.11 and -0.137, respectively.

B5: Fs(2)Ket (protein)
chain: MTSDIAMQLIAILEKTVSPDKNELLSAKNFLEQAAASNLPEFLKALSEILVNTANSAVARMAAGLQLKNHLTSKDEKVSQQYQDRWHQFPSEIRELIKNNILAALGTENTRPSCAAQCVAYVAVIELPINRWPMLIQTLVNKVVSEGSSEMHRESALEAIGYICQDIRFGVMENQSNDVLTAIIHGMRKVEPSNHVRLAATTALHNSLEFTKSNFEKDMERNFIMEVVCEATQCQDSQICVAALQCLVKIMTLYYQYMEPYMAQALFPITLAAMKSDNDAVALQGIEFWSNVCDEEIDLAIESQEATDQGRAPQRVSKHYARGALQFLTPVLVEKLTKQDECDDEDTWSPAKAASVCLMVLATCCEDEIVPHVLPFIKENIESPNWRFRDAAVMTFGSVLNGLETNTLKPLVEQAMPTLIRLMYDSSVIVRDTIAWTFGRICDIIPEAAINETYLQTLLECFVKSLKSEPRVAANVCWAFIGLSDAAWEAAVTNDGETPETYALSPYFEYIITQLLETTDRSDGAQANLRCAAYQALMDMIKNSPLDCYLVVQRTTLVILERLNQVMQMETQINNHSDRHQFNDLQSLLCATLQSVLRKVHEQDAPQISDAIMTALLTMFNSSAGKSGVVQEEAFLAVSTLVELLGAQFAKYMPAFKDFLVMGLKNFQEYQVCCAAVGLTGDIFRALKDLMVPYSNEIMTVLINNLTEPTIHRTVKPQVLSAFGDIALSIGNHFLPYLSMVLDMLRVASNLQTDANNFDMNEYINELRESILEAYTGIIQGLKGVDQTAHTDVMHMEPHLMHIISFIKRIAQEGDVSDSMLASAAGFIGDLCTSFGPRLYPLLDDAIITQFLAEGKRSKAQRTKMLCTWAVKEIKKINTQVITQ
Consider B5, for which the MAPPIT interaction score with PCID2 is 0.0886.

B6: numb (protein)
chain: MGNSSSHTHEPLERGFTRGKFGDVKNGKSASFRFSKKSPKKMDRLRRSFRDSFRRRKDRVPESSKPHQWQADEEAVRSATCSFSVKYLGCVEVFESRGMQVCEEALKVLRQSRRRPVRGLLHVSGDGLRVVDDETKGLIVDQTIEKVSFCAPDRNHERGFSYICRDGTTRRWMCHGFLACKDSGERLSHAVGCAFAVCLERKQRRDKECGVTMTFDTKNSTFTRTGSFRQQTLTERLAMATVGTNERSVDGPGSAMPGPPAATVKPFNPFAIERPHATPNMLERQSSFRLSTIGSQSPFKRQMSLRINDLPSNADRQRAFLTAAAGNPMQTPLRSVSPIAEVSPAKSAGADPLSAAAVAADSVSQLCQELSQGLSLLTQTDALLAAGEDLNFNNNRSINQNIIAAEKQVQHVHSYAPPTAQVTPRVASTTPTYQTLHSQSPSRSEQSIETSTELPNAEQWLGHVVRSTSPAAPKRPTYLANVGRAQTLASGTGAAVGGGGPDDPFDAEWVANVAAAKQLSPDLPIPSTARSPLARHSTNPFISPPKAPAQSFQVQL
On to B6, for which the MAPPIT interaction score with Past1 was 0.0235; with Rm62 it was -0.368; with ktub, -1.3; in the experiment with mira (MAPPIT configuration: N-C), 1.17; in the experiment with mira (MAPPIT configuration: N-N) it was -0.252.
